Screening results: PubChem BioAssay, National Center for Advancing Translational Sciences (NCATS)
Hits are enriched below; roughly 2.4% of the tested compounds scored in any of these assays.
D2 PAM-1: potentiates the human D2 dopamine receptor allosterically; 360,000 tested, 0.23% active; DiscoveRx D2 beta-arrestin cells, luminescence, 90 min; 100% = 57 uM dopamine signal; P14416; potentiation, % (test concentration not listed); AID 624464; in the data active = potentiation above about 50%; inconclusive = mostly about 30% to 49%
Target sequence (P14416 whole entry, looked up): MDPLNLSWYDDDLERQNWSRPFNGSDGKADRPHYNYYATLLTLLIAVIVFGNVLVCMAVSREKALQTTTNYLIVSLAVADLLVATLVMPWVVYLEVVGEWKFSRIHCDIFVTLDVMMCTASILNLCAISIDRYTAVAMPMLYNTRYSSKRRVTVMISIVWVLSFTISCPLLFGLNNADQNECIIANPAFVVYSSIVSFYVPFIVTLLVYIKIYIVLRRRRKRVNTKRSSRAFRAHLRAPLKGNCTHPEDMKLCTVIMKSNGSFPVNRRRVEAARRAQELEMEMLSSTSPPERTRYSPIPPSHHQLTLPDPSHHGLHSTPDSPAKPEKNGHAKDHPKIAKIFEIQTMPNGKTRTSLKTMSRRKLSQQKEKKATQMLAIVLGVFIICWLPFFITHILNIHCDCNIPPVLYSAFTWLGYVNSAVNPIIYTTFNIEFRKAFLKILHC
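PathHunter D2 cells, attached overnight at 37 deg C, received compound in DMSO plus dopamine at EC20 (50 nM final) for 90 min at 37 deg C. Beta-arrestin recruitment was read as luminescence after 1 h with detection reagent at ambient temperature.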
D2 ag-1: D2 dopamine receptor (human) agonism; P14416; activation, % at 2 µM; HEK293 T-REx D2 cells, calcium flux agonist mode; 340,000 tested, 0.53% active;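 active = activation over 3 SD above normal in the single-dose calcium agonist read, cut at about 30% in these data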; also: 0% is about no effect
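Tetracycline-induced HEK293 Trex cells with D2 receptor force-coupled to calcium signaling, plated overnight at 30 C and loaded with no-wash calcium dye. Calcium flux read kinetically for 180 s after compound addition; responses flag agonists.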
D2 antagonist: D2 dopamine receptor (human) antagonism | P14416 | inhibition, % at 10 µM | HEK293 TREx D2 cells, calcium flux, dopamine EC80 | 340,000 tested, 2% active | AID 485344; in the data active = inhibition above about 30%; inactive = below that, where a call was filed; also: 0% is about no effect
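Calcium flux kinetic readout in an inducible HEK293 TREx D2 line plated overnight at 30 C. After 180 s compound exposure, an EC80 dopamine challenge follows with another 180 s kinetic read to detect antagonism.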
D2 ag-2: agonists of human D2 dopamine receptor (beta-arrestin); 360,000 tested, 0.084% active; DiscoveRx PathHunter D2 beta-arrestin, luminescence, 90 min; 100% = 57 uM dopamine signal; activation, % (test concentration not listed); P14416; AID 624465; in the data active = activation above about 40%; inconclusive = between about 15% and that limit
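Agonist mode: compounds alone added to overnight-plated D2 PathHunter cells for 90 min at 37 C, with 57 uM final dopamine (EC100) defining full response. Beta-arrestin recruitment detected by chemiluminescent reagent, read after 1 h at ambient temperature.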
D2 PAM-2: positively modulates the human D2 dopamine receptor allosterically; HEK293 T-REx D2, calcium flux, EC20 dopamine potentiation; potentiation, % at 10 µM; 340,000 tested, 0.34% active;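 active = potentiation over 3 SD above the plate norm, cut at about 30% in these data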; also: 0% is about no effect
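Cells plated with tetracycline inducer and held overnight at 30 C; calcium dye loaded 30–90 min at room temperature; baseline taken, compound added and read 180 s; EC20 dopamine then added and read 180 s.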
The depositor's hits bear a star; u = inconclusive; x = no result shown; ! = not confirmed by another sample.

SMILES	D2 PAM-1	D2 ag-1	D2 antagonist	D2 ag-2	D2 PAM-2
COCC(=O)NC1CC2CCCC(C1)N2Cc1ccccc1 (stereo unspecified)	-19	0	42*	-1	-27
Cc1ccc(-n2ncc3c(SCC(N)=O)ncnc32)cc1C	-13	0	-10	0	10
O=C(c1ccccc1)N1CCN(CC(O)COc2cccc3ccccc23)CC1 (stereo unspecified)	-26	2	6	3	-1
COc1ccccc1N1CCN(CC(O)COCCOc2ccc(Br)cc2)CC1 (stereo unspecified)	-33	9	78*	-2	-25
Nc1c(C(O)(C(F)(F)F)C(F)(F)F)cc(C(O)(C(F)(F)F)C(F)(F)F)c2ccccc12	91*	1	15	u	-4
S=c1[nH]c(-c2ccccc2)cn1/N=C/c1ccc(Br)cc1	-18	0	36*	-1	-25
CCNC(=S)Nc1ccc2c(c1)oc1ccccc12	-14	x	x	-1	x
Cc1cc(F)ccc1C(O)c1ncc(-c2ccccc2Cl)[nH]1 (stereo unspecified)	-7	x	x	-7	x
Cc1ccc(-c2cc(C(=O)O)c3cc(Br)ccc3n2)s1	22	-1	31*!	-2	-10
C=C1C(=O)C=C[C@]2(C)C[C@@H]3OC(=O)[C@](C)(O)[C@H]3C[C@@H]12	-9	0	37*	-2	-5
Cc1cc(NC(=O)c2cc(-c3ccco3)on2)nn1Cc1ccc(Cl)cc1	-7	32*	-4	0	-19
Cc1ccc(CCNC(=O)CCn2nc(-c3ccc(C)cc3)ccc2=O)cc1	x	0	x	x	-14
Cc1ccc(-c2onc(C)c2C)cc1S(=O)(=O)N1CCc2ccccc21	x	x	x	x	9
Cc1ccc(N/C(N)=N/c2nc(C)cc(N3CCCCC3)n2)c(C)c1	-18	8	35*	6	-19
Cc1cccc(C(=O)O/N=C(\N)c2ccc(Br)cc2)c1	138*	-2	-19	u	-7
Cc1cc(/C(N)=N/OC(=O)c2cccc(Cl)c2)no1	13	0	50*	5	-1
Cc1cc(C)c(OCCCCN(C)Cc2ccccc2)c(C)c1	-83	-1	33*	-4	-25
Cc1sc2nc(CSCC(=O)Nc3c(F)cccc3F)[nH]c(=O)c2c1C	7	0	2	-2	4
O=C(Nc1ccccc1-c1ccccc1)NC1CC2CCCC(C1)N2CCc1ccccc1 (stereo unspecified)	-10	0	8	-5	-18
CCCNC(=O)C1=C(C)C(=O)OC12CCC(C)CC2 (stereo unspecified)	-1	0	-5	-1	15
COc1ccc(NS(=O)(=O)c2cc(NC(=O)CCNC(C)=O)ccc2N2CCCCC2)cc1	-2	0	37*	2	4
CC(=O)c1cccc(NC(=O)c2ccc(-c3c(C)noc3C)c3ccoc23)c1	19	x	x	13	x
CCOc1ccc(-n2c(C)nc3cc(C(=O)NC4CCCC4)ccc32)cc1	x	0	x	x	5
O=C(CCN1CCN(S(=O)(=O)c2ccc(F)cc2)CC1)Nc1ccccc1F	-9	0	-18	-1	7
Fc1ccc(N2CCN(C3=Nc4cccc5cccc3c45)CC2)cc1	-18	-3	8	-3	-1
SMILES	D2 PAM-1	D2 ag-1	D2 antagonist	D2 ag-2	D2 PAM-2
COc1ccc(C(C)(C)NC(=O)C2CCC(=O)N(CCCN3CCCC3=O)C2)cc1 (stereo unspecified)	-9	0	33*	-2	-13
Cc1c(C(=O)Nc2ccc(S(=O)(=O)Nc3ncccn3)cc2)oc2ccccc12	-3	0	46*	0	22
O=C(O)c1ccc(S(=O)(=O)c2ccc3c(c2)C(=O)N(NC(=O)c2ccc(O)cc2)C3=O)cc1	-6	0	-7	-1	-5
COc1ccc(-c2nnc(C3CCN(C(=O)c4ccccc4F)CC3)o2)cc1	x	0	x	x	0
COc1ccc2c(C(=O)CN3CCN(c4ccccc4)CC3)c[nH]c2c1	-14	56*	41*	10	-15
CCCn1c2ccccc2c2cnn(CC(=O)N(C)c3ccc(F)cc3)c(=O)c21	x	-3	x	x	11
CCN(CC)S(=O)(=O)c1ccc(NC(=O)Cn2c(=O)sc3ccccc32)cc1	-12	1	43*	-1	3
CCc1cc2ccc(OC)cc2nc1SCC(=O)Nc1cc(C)on1	-14	0	-12	-1	3
COc1ccc(-n2c(C)c(C(C)=O)c3cc(OC(C)=O)ccc32)cc1	7	0	-5	1	-3
COc1ccc(C(=O)Nc2ccc(N3CCCCCC3)cc2)cc1S(=O)(=O)N1CCOCC1	-5	0	-10	u	1
Oc1ccc2nnc3c(Br)cnn3c2c1	12	53*	-9	u	6
Cc1cc(C)c(S(=O)(=O)NCCOc2ccccc2)c(C)c1-n1cnnn1	-1	3	-30	-2	41*
Cc1ccc(NC(=O)Cn2c(=O)n(CCC(=O)N3CCc4ccccc4C3)c(=O)c3ccccc32)cc1	x	0	x	x	10
CC1=C(C(=O)Nc2ccccc2)C(c2ccc(O)cc2)n2nc(-c3ccc(Cl)cc3)nc2N1 (stereo unspecified)	x	1	x	x	5
Cc1ccc(N(C(=O)c2csnn2)C(C(=O)NC2CCCCC2)c2ccco2)cc1 (stereo unspecified)	-8	1	23	-2	10
CCCCOc1ccc(C(=O)NCCS(=O)(=O)N2CCN(c3ccccc3OC)CC2)cc1	x	0	x	x	10
CC1(C(=O)NCc2ccc(F)cc2)Oc2ccccc2NC1=O (stereo unspecified)	5	0	76*	0	-15
Clc1ccc(OCCCCN2CCc3ccccc3C2)cc1	-8	0	91*	-4	-37
CCC1CCCCN1CC(=O)c1c(C)[nH]c2cc(C)ccc12 (stereo unspecified)	-2	1	33*	3	-5
Cc1cccc(NS(=O)(=O)Cc2ccccc2)n1	-2	0	-30	-1	-6
CCOC(=O)/C(=C\C=C1/Sc2ccccc2N1CC)C(C)=O	-8	x	x	4	x
